Test results published in PubChem BioAssay (Tox21).
Results filed as inconclusive are left out. Where a call stands in place of a potency, no number is given. A number with no mark means an inactive call. Active and inactive are the calls of the source. Calls come from the whole dose curve; as a rule, active = well fitted cell-killing curve with a large enough effect in the repeat runs; inconclusive = weak or mixed curves, or effect the other way; inactive = flat fitted curve, though single readings scatter.

Assays:
[1] = cAMP Responsive Elements (CRE) small molecule antagonists, cell-based qHTS assay: qHTS cell viability counter screen (AID 2060913); settings: CRE-bla HEK293T viability, CellTiter-Glo luminescence, 5 h; series mostly up to 92.4 µM; note: nearly all actives have a fitted effect of over 40% in size
Procedure, shortened: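 HEK293T CRE-bla, 2,000 cells/well, 18 h preincubation; cpd in DMSO + NKH477 0.25 uM final, 3 h 37 C/5% CO2; LiveBLAzer 2 h RT, then CellTiter-Glo 30 min RT, luminescence.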

[2] = cAMP Responsive Elements (CRE) small molecule agonists, cell-based qHTS assay: qHTS cell viability counter screen (AID 2060914); settings: CRE-bla HEK293T viability, CellTiter-Glo luminescence, 5 h; series mostly up to 92.4 µM;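 note: viability read after 3 h of compound exposure; nearly all actives have a fitted effect of over 50% in size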
Procedure, shortened: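 Cells are seeded and incubated 18 h, treated with compounds in DMSO for 3 h, read for the bla reporter, then given CellTiter-Glo; luminescence is measured after 30 min at room temperature.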
Potency is the fitted concentration of half-maximal effect.

Structure (SMILES)	Potency [1]	Potency [2]	viability change, negative = cytotoxic [1]	activity change, negative = cytotoxicity [2]
CCC(Cc1ccccc1)(C(=O)c1ccc(N2CCOCC2)cc1)N(C)C (stereo unspecified)	inactive	inactive	–	–
Cc1ccc(O)c(-n2nc3ccccc3n2)c1	inactive	inactive	–	–
CC(C)CCOC(=O)CC(C)C	inactive	inactive	–	–
O=S(=O)(O)CCCN1CCOCC1	inactive	inactive	–	–
CN(C)c1ccc(/C=C/c2ccc([N+](=O)[O-])cc2)cc1	–	–	10.9% [at 8.39 µM]	5.22% [at 8.39 µM]
C[C@H]1[C@H](NC(=O)/C(=N/OC(C)(C)C(=O)O)c2csc(N)n2)C(=O)N1S(=O)(=O)O (stereo in doubt)	inactive	inactive	–	–
CCCCOCC	inactive	inactive	–	–
O=C1c2ccccc2C(=O)c2cc(Cl)ccc21	–	–	-0.399% [at 8.39 µM]	2.19% [at 8.39 µM]
CCCCC(=O)OCC(=O)[C@H]1[C@H](C)C[C@H]2[C@@H]3C[C@H](F)C4=CC(=O)C=C[C@]4(C)[C@@]3(F)[C@@H](O)C[C@@]21C	inactive	inactive	–	–
CC1(C)OC(=O)NC1=O	inactive	inactive	–	–
Cc1ccccc1OCC(O)CO (stereo unspecified)	inactive	inactive	–	–
COC(=O)c1cc(Cl)cc(Cl)c1	inactive	inactive	–	–
O=C(Nc1ccc(C(=O)O)c(O)c1)c1ccccc1	inactive	inactive	–	–
CC(=O)c1ccc2ccccc2c1	inactive	inactive	–	–
C/C=C/C(=O)CC	–	–	6.92% [at 18.9 µM]	7.79% [at 18.9 µM]
CCCCOC(=O)[C@@H](C)Oc1ccc(Oc2ccc(C(F)(F)F)cn2)cc1	inactive	inactive	–	–
CC(=O)Nc1c(I)c(NC(C)=O)c(I)c(C(=O)O)c1I	inactive	inactive	–	–
Fc1ccc(C(c2ccc(F)cc2)N2CCN(C/C=C/c3ccccc3)CC2)cc1	inactive	inactive	–	–
Cc1ccc(OC(=O)CC(C)C)cc1	inactive	inactive	–	–
O=c1[nH]cc(F)c(=O)[nH]1	inactive	inactive	–	–
CCCCCCCCCC(=O)O	inactive	inactive	–	–
Cc1cccc(S(=O)(=O)O)c1C	inactive	inactive	–	–

Structure (SMILES)	Potency [1]	Potency [2]	viability change, negative = cytotoxic [1]	activity change, negative = cytotoxicity [2]
NC[C@H](O)c1ccc(O)c(O)c1	inactive	inactive	–	–
O=C(O)c1cc(O)c(O)c(O)c1	inactive	inactive	–	–
CCCC(=O)OCc1ccccc1	inactive	inactive	–	–
COc1cc(C(=O)NC2CCCNC2)cc(OC)c1OC (stereo unspecified)	inactive	inactive	–	–
C=C(C)C(=O)OCC[N+](C)(C)C	inactive	inactive	–	–
CC(C)CCCCCCOC(=O)C1CCCCC1C(=O)OCCCCCCC(C)C (stereo unspecified)	inactive	inactive	–	–
Cc1ccc(S(=O)(=O)NC(=O)NN2CCCCCC2)cc1	inactive	inactive	–	–
CCn1cc(C(=O)O)c(=O)c2cnc(N3CCCC3)nc21	–	–	3.75% [at 8.39 µM]	-22.5% [at 8.39 µM]
Cc1cc2cc3c(C)cc(=O)oc3c(C)c2o1	inactive	inactive	–	–
CCCCCC1CCCC(=O)O1 (stereo unspecified)	inactive	inactive	–	–
O=C(NC(Cc1cc(=O)[nH]c2ccccc12)C(=O)O)c1ccc(Cl)cc1 (stereo unspecified)	inactive	inactive	–	–
C1CN(CCOCCN2CCOCC2)CCO1	inactive	inactive	–	–
Cc1cc2c(cc1CC(=O)c1sccc1S(=O)(=O)Nc1onc(C)c1Cl)OCO2	inactive	inactive	–	–
CCN(Cc1ccccc1)c1ccccc1	inactive	inactive	–	–
CCN(CC)c1cccc(O)c1	inactive	inactive	–	–
CC(C)NCC(O)COc1ccc(CCOCC2CC2)cc1 (stereo unspecified)	inactive	inactive	–	–
O=C(c1ccc2c(c1)C(=O)OC2=O)c1ccc2c(c1)C(=O)OC2=O	inactive	inactive	–	–
NC(N)=N/N=C/c1c(Cl)cccc1Cl	inactive	inactive	–	–
CCOC=C(C(=O)OCC)C(=O)OCC	inactive	inactive	–	–
CC/C(=C(/c1ccc(O)cc1)c1ccc(OCCN(C)C)cc1)c1ccccc1	37.6 µM (active)	inactive	–	–
CC[N+](CC)(CC)CCOC(=O)C(C1CCCC1)C1CCCC1	inactive	inactive	–	–
Cc1cc(C)c(C=O)c(C)c1	inactive	inactive	–	–

Structure (SMILES)	Potency [1]	Potency [2]	viability change, negative = cytotoxic [1]	activity change, negative = cytotoxicity [2]
CCC(=O)O[C@@H]1C[C@H]2CC[C@]1(C)C2(C)C	inactive	inactive	–	–
NS(=O)(=O)c1ccccc1Cl	inactive	inactive	–	–
Nc1c2c(nc3c1CCC3)CCCC2	inactive	inactive	–	–
CC1=CC[C@@H]2C[C@H]1C2(C)C	–	–	-0.978% [at 18.9 µM]	-0.0766% [at 18.9 µM]
COc1ccc(CCC(C)=O)cc1	inactive	inactive	–	–
Cc1cc([N+](=O)[O-])ccc1N	inactive	inactive	–	–
CC(CN1c2ccccc2Sc2ccccc21)N(C)C (stereo unspecified)	inactive	inactive	–	–
Nc1cccc(C(F)(F)F)c1	inactive	inactive	–	–
NCCCC[C@H](N[C@@H](CCc1ccccc1)C(=O)O)C(=O)N1CCC[C@H]1C(=O)O	inactive	inactive	–	–
FC(F)(F)C(Cl)(Cl)Cl	inactive	inactive	–	–
COc1cc(C(C)(C)C)c(O)c(C(C)(C)C)c1	inactive	inactive	–	–
C[CH2][Ge]([Cl])([CH2]C)[CH2]C	inactive	inactive	–	–
CCCC[N+](C)(CCCC)CCCC	inactive	inactive	–	–
CC(COc1ccccc1)N(CCCl)Cc1ccccc1 (stereo unspecified)	inactive	inactive	–	–
COC(=O)c1ccc([N+](=O)[O-])cc1	inactive	inactive	–	–
CCCCCCCCCCCCCCCCCC[N+](C)(C)Cc1ccccc1	61.7 µM (active)	55 µM (active)	–	–
C1CCN2C[C@@H]3C[C@@H](CN4CCCC[C@@H]34)[C@H]2C1	inactive	inactive	–	–
CCN(CC)CCOC(=O)C(c1ccccc1)C1CCCCC1 (stereo unspecified)	inactive	inactive	–	–
OC1CCCCC1c1ccccc1 (stereo unspecified)	inactive	inactive	–	–
O=C(NCCCN1CCOCC1)c1ccc(Cl)cc1	inactive	inactive	–	–
COc1cc(C=C2CCC/C(=C\c3ccc(O)c(OC)c3)C2=O)ccc1O	inactive	inactive	–	–
COC(=O)c1ccc(OC)cc1	inactive	inactive	–	–

Structure (SMILES)	Potency [1]	Potency [2]	viability change, negative = cytotoxic [1]	activity change, negative = cytotoxicity [2]
OCCc1ccncc1	inactive	inactive	–	–
COCc1nnc(-c2ccc[n+]([O-])c2)n1-c1c(Cl)c(Cl)cc2[nH]c(=O)c(=O)[nH]c12	inactive	inactive	–	–
O=S(=O)(O)c1cc(Cl)c(Cl)cc1Cl	inactive	inactive	–	–
CCN(CC)CC1CCCCN1CC(=O)N1c2ccccc2C(=O)Nc2cccnc21 (stereo unspecified)	inactive	inactive	–	–
CCN[C@H]1CN(CCCOC)S(=O)(=O)c2sc(S(N)(=O)=O)cc21	inactive	inactive	–	–
CC(=O)CC(C)(C)O	inactive	inactive	–	–
CC(C)c1nnc2ccc(-c3ocnc3-c3cc(F)ccc3F)cn12	inactive	inactive	–	–
Cc1c(N)c(=O)n(-c2ccccc2)n1C	inactive	inactive	–	–
CCOc1ccc(OCC)c(Cl)c1	inactive	inactive	–	–
Cc1cc2nc3c(=O)[nH]c(=O)nc-3n(C[C@H](O)[C@H](O)[C@H](O)CO)c2cc1C	inactive	inactive	–	–
N#CCc1ccc(Cl)cc1Cl	inactive	inactive	–	–
C[Si](C)(C)O[Si](C)(C)C	inactive	inactive	–	–
COC(=O)CC(C)=O	inactive	inactive	–	–
O=C(O)c1cccc(C(F)(F)F)c1	inactive	inactive	–	–
CCCCCC/C=C\CCCCCCCC(=O)O	inactive	inactive	–	–
OCCOc1ccc(OCCO)cc1	inactive	inactive	–	–
NC(N)=Nc1nc(CSCC/C(N)=N/S(N)(=O)=O)cs1	inactive	inactive	–	–
O=C(/C=C/c1ccc(O)c(O)c1)O[C@@H]1C[C@@](OC(=O)/C=C/c2ccc(O)c(O)c2)(C(=O)O)C[C@@H](O)[C@@H]1O	inactive	inactive	–	–
COC(=O)CCS	inactive	inactive	–	–
CCCCOCC(C)O (stereo unspecified)	inactive	inactive	–	–
O=c1oc2cc(O)ccc2c2oc3cc(O)ccc3c12	inactive	inactive	–	–
O=C(NO)C1(NS(=O)(=O)c2ccc(Oc3ccc(F)cc3)cc2)CCOCC1	inactive	inactive	–	–

Structure (SMILES)	Potency [1]	Potency [2]	viability change, negative = cytotoxic [1]	activity change, negative = cytotoxicity [2]
O=S(=O)(O)c1ccccc1O	inactive	inactive	–	–
CCOC(=O)CCCCCCCCC(=O)OCC	inactive	inactive	–	–
COc1ccc([C@@H]2Sc3ccccc3N(CCN(C)C)C(=O)[C@@H]2OC(C)=O)cc1	inactive	inactive	–	–
CC(C)CCCCCCCOC(=O)c1ccc(C(=O)OCCCCCCCC(C)C)c(C(=O)OCCCCCCCC(C)C)c1	inactive	inactive	–	–
N#C/C(=C1/SC[C@@H](c2ccc(Cl)cc2Cl)S1)n1ccnc1	inactive	inactive	–	–
C=C(C)C(=O)OCC(O)COc1ccc(C(C)(C)c2ccc(OCC(O)COC(=O)C(=C)C)cc2)cc1 (stereo unspecified)	61.1 µM (active)	61.1 µM (active)	–	–
Cc1c(NC(C)C)c(=O)n(-c2ccccc2)n1C	inactive	inactive	–	–
FC1(F)C(F)(F)C(F)(F)C2(F)C(F)(C1(F)F)C(F)(F)C(F)(F)C1(F)C(F)(F)C(F)(F)C(F)(F)C(F)(F)C12F (stereo unspecified)	inactive	inactive	–	–
[Na+]	inactive	inactive	–	–
CCOC(=O)CC(=O)C(=O)OCC	inactive	inactive	–	–
CC12CCC(CC1)C(C)(C)O2	inactive	inactive	–	–
O=C1OC(=O)c2ccc3c4c(ccc1c24)C(=O)OC3=O	inactive	inactive	–	–
CCCCCCCCCCCCCOP(=O)(O)O	inactive	inactive	–	–
Oc1c(I)cc(Cl)c2cccnc12	inactive	inactive	–	–
CC(C)(CO)[C@@H](O)C(=O)NCCC(=O)O	inactive	inactive	–	–
CCC=CC#N	inactive	inactive	–	–
CC(C)CCCC(C)CCCC(C)CCCCC(C)CCCC(C)CCCC(C)C (stereo unspecified)	inactive	inactive	–	–
CCCCN	inactive	inactive	–	–
O=C(O)CCCC[P+](c1ccccc1)(c1ccccc1)c1ccccc1	inactive	inactive	–	–
CN1C[C@H](C(=O)N[C@]2(C)O[C@@]3(O)[C@@H]4CCCN4C(=O)[C@H](Cc4ccccc4)N3C2=O)C[C@@H]2c3cccc4[nH]cc(c34)C[C@H]21	inactive	inactive	–	–
